Experimental data published in PubChem BioAssay (EPA / NIEHS).
Active and inactive are the calls of the source. How the source made its calls: active means hit-call score of the fitted dose curve at least 0.9, where 1 is the maximum; inactive means score below 0.9.

How the values were obtained:
Conditions in all cases: mRNA level, 48 h; actives raise or lower the signal
Caspase-3 (Homo sapiens) = Caspase-3 (Homo sapiens) (UniProt P42574); experiment: LTEA_HepaRG_CASP3: Life Technologies and Expression Analysis (LTEA) Assay for cysteine-aspartic acid protease (CASP3) using HepaRG (AID 2283477)
Sequence of Caspase-3 (Homo sapiens) (P42574 whole entry, looked up): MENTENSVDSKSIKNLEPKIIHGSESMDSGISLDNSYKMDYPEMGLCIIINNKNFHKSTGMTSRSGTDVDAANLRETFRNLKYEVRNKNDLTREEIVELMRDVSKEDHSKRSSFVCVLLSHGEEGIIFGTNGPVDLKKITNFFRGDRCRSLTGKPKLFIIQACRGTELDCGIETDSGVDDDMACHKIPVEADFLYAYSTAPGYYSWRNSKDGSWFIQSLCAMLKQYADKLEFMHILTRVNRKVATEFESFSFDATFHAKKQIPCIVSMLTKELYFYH
Outline: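 Transcript-level assay: CASP3 mRNA in human HepaRG after 48 h treatment, eight half-log concentrations from 100 uM in 0.5% DMSO, quantified by qRT-PCR.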

[1] = read-out: Cytochrome P450 (CYP24A1), CYP24A1 (gene 1591); experiment: LTEA_HepaRG_CYP24A1: Life Technologies and Expression Analysis (LTEA) Assay for Cytochrome P450 (CYP24A1) using HepaRG (AID 2283478)
Outline: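 Gene expression of CYP24A1 by TaqMan qRT-PCR in HepaRG after 48 h treatment, highest concentration 100 uM; activity fitted in both directions relative to DMSO vehicle.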

[2] = read-out: Cytochrome P450 (CYP1A2), CYP1A2 (gene 1544); experiment: LTEA_HepaRG_CYP1A2: Life Technologies and Expression Analysis (LTEA) Assay for Cytochrome P450 (CYP1A2) using HepaRG (AID 2283479)
Outline: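 In duplicate wells, HepaRG cultures maintained in 0.5% DMSO were treated 48 h across an 8-point, half-log series topping at 100 uM; phenobarbital (1 mM) served as induction control. Expression was read by qRT-PCR.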

[3] = read-out: cysteine-aspartic acid protease (CASP8), CASP8 (gene 841); experiment: LTEA_HepaRG_CASP8: Life Technologies and Expression Analysis (LTEA) Assay for cysteine-aspartic acid protease (CASP8) using HepaRG (AID 2283480)
Outline: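 Differentiated HepaRG cells in serum-free induction medium, 48 h exposure, eight-point half-log series from 100 uM in 0.5% DMSO, duplicates. CASP8 mRNA by qRT-PCR, normalized to ACTB, GAPDH, POLR2A; bidirectional fit versus DMSO.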

[4] = read-out: Cytochrome P450 (CYP2B6), CYP2B6 (gene 1555); experiment: LTEA_HepaRG_CYP2B6: Life Technologies and Expression Analysis (LTEA) Assay for Cytochrome P450 (CYP2B6) using HepaRG (AID 2283481)
Outline: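 Human HepaRG, 48 h dosing, 0.5% DMSO vehicle, top dose 100 uM. CYP2B6 transcript by qRT-PCR, housekeeping-normalized, bidirectional curve fit.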

[5] = read-out: Cytochrome P450 2C19 (Homo sapiens) (UniProt P33261); experiment: LTEA_HepaRG_CYP2C19: Life Technologies and Expression Analysis (LTEA) Assay for CYP2C19 using HepaRG (AID 2283482)
Outline: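 Endpoint: CYP2C19 mRNA change, bidirectional fit vs 0.5% DMSO. Cells: HepaRG, 48 h exposure, eight-point series topping at 100 uM. Quantitation: qRT-PCR normalized to ACTB, GAPDH, POLR2A.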

CYP2C8 (gene 1558) = experiment: LTEA_HepaRG_CYP2C8: Life Technologies and Expression Analysis (LTEA) Assay for CYP2C8 using HepaRG (AID 2283483)
Outline: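 Differentiated HepaRG cells in serum-free induction medium exposed 48 h in duplicate to 8 half-log concentrations from 100 uM in 0.5% DMSO. CYP2C8 mRNA by qRT-PCR normalized to ACTB, GAPDH, POLR2A; bidirectional fit versus DMSO.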

CYP2C9 (gene 1559) = experiment: LTEA_HepaRG_CYP2C9: Life Technologies and Expression Analysis (LTEA) Assay for CYP2C9 using HepaRG (AID 2283484)
Outline: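 Differentiated human HepaRG cells in serum-free induction medium were exposed 48 h to chemicals in 8-point half-log series from 100 uM (0.5% DMSO), in duplicate. CYP2C9 mRNA was measured by qRT-PCR, normalized to ACTB/GAPDH/POLR2A, with bidirectional fitting versus DMSO.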

CYP2E1 (gene 1571) = experiment: LTEA_HepaRG_CYP2E1: Life Technologies and Expression Analysis (LTEA) Assay for CYP2E1 using HepaRG (AID 2283485)
Outline: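 Differentiated HepaRG cells were treated in duplicate for 48 h with chemicals in 0.5% DMSO, from 100 uM downward in half-log dilutions. RNA was then analysed by qRT-PCR for CYP2E1 induction or loss.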

CYP4A11 (gene 1579) = experiment: LTEA_HepaRG_CYP4A11: Life Technologies and Expression Analysis (LTEA) Assay for CYP4A11 using HepaRG (AID 2283486)
Outline: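 Human hepatic HepaRG cultures receive duplicate 48 h exposures across a concentration-response series topping at 100 uM. Expression changes in CYP4A11 are measured by qRT-PCR relative to DMSO controls.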

[6] = read-out: Cytochrome P450 3A4 (Homo sapiens) (UniProt P08684); experiment: LTEA_HepaRG_CYP3A4: Life Technologies and Expression Analysis (LTEA) Assay for CYP3A4 using HepaRG (AID 2283487)
Outline: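 HepaRG, 48 h exposure, 8-pt CRC from 100 uM (half-log), 0.5% DMSO, duplicates; serum-free induction medium. Readout: CYP3A4 mRNA, qRT-PCR, ACTB/GAPDH/POLR2A normalization. Bidirectional fit vs DMSO.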

[7] = read-out: DNA damage-inducible transcript 3 (DDIT3), DDIT3 (gene 1649); experiment: LTEA_HepaRG_DDIT3: Life Technologies and Expression Analysis (LTEA) Assay for DNA damage-inducible transcript 3 (DDIT3) using HepaRG (AID 2283488)
Outline: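 Changes in DDIT3 transcript, in either direction relative to 0.5% DMSO vehicle, were quantified by TaqMan qRT-PCR after 48 h chemical exposure of HepaRG cells at 8 concentrations, maximum 100 uM.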

[8] = read-out: Pro-epidermal growth factor (Homo sapiens) (UniProt P01133); experiment: LTEA_HepaRG_EGF: Life Technologies and Expression Analysis (LTEA) Assay for Epidermal growth factor (EGF) using HepaRG (AID 2283489)
Outline: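 Concentration-response mRNA assay: HepaRG cells dosed 48 h (max 100 uM, 0.5% DMSO), EGF measured by qRT-PCR and normalized to ACTB/GAPDH/POLR2A.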

[9] = read-out: Early growth response protein 1 (EGR1) transcription factor, EGR1 (gene 1958); experiment: LTEA_HepaRG_EGR1: Life Technologies and Expression Analysis (LTEA) Assay for Early growth response protein 1 (EGR1) transcription factor using HepaRG (AID 2283490)
Outline: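 Differentiated HepaRG cells in serum-free induction medium exposed 48 hours, duplicate, to 8 half-log concentrations up to 100 uM in 0.5% DMSO. EGR1 mRNA measured by TaqMan qRT-PCR, normalized to ACTB, GAPDH, POLR2A; bidirectional fit versus DMSO.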

[10] = read-out: Ezrin (EZR), EZR (gene 7430); experiment: LTEA_HepaRG_EZR: Life Technologies and Expression Analysis (LTEA) Assay for Ezrin (EZR) using HepaRG (AID 2283491)
Outline: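 Read-out is EZR transcript level by qRT-PCR, normalized to three housekeeping genes and fitted bidirectionally against the DMSO control. Human HepaRG cells received test chemicals for 48 h at eight half-log concentrations up to 100 uM in 0.5% DMSO.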

[11] = read-out: Cytochrome P450 3A7 (Homo sapiens) (UniProt P24462); experiment: LTEA_HepaRG_CYP3A7: Life Technologies and Expression Analysis (LTEA) Assay for CYP3A7 using HepaRG (AID 2283492)
Outline: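 qRT-PCR of CYP3A7 in HepaRG lysates after 48 h treatment; concentration-response (8 points, max 100 uM) analysed bidirectionally relative to 0.5% DMSO controls.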

CYP3A5 (gene 1577) = experiment: LTEA_HepaRG_CYP3A5: Life Technologies and Expression Analysis (LTEA) Assay for CYP3A5 using HepaRG (AID 2283493)
Outline: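 mRNA induction or loss of CYP3A5 assessed in HepaRG after 48 h dosing, 100 uM top concentration, duplicate wells; TaqMan qRT-PCR with ACTB, GAPDH, POLR2A normalization; 0.5% DMSO as negative control.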

[12] = read-out: Fatty Acid-Binding Protein 1 (FABP1), FABP1 (gene 2168); experiment: LTEA_HepaRG_FABP1: Life Technologies and Expression Analysis (LTEA) Assay for Fatty Acid-Binding Protein 1 (FABP1) using HepaRG (AID 2283494)
Outline: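 Differentiated human HepaRG cells exposed 48 h in serum-free induction medium to eight half-log concentrations up to 100 uM (0.5% DMSO), duplicate. FABP1 mRNA by qRT-PCR, normalised to ACTB, GAPDH, POLR2A; bidirectional fitting against DMSO.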

[13] = read-out: Cytochrome P450 4A22 (Homo sapiens) (UniProt Q5TCH4); experiment: LTEA_HepaRG_CYP4A22: Life Technologies and Expression Analysis (LTEA) Assay for Cytochrome P450 4A22 (CYP4A22) using HepaRG (AID 2283495)
Outline: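 Concentration-response (8 points, max 100 uM, 0.5% DMSO) in human HepaRG liver cells after 48 h exposure. CYP4A22 mRNA by TaqMan qRT-PCR with housekeeping-gene normalization.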

[14] = read-out: Cytochrome P450 7A1 (Homo sapiens) (UniProt P22680); experiment: LTEA_HepaRG_CYP7A1: Life Technologies and Expression Analysis (LTEA) Assay for Cytochrome P450 7A1 (CYP7A1) using HepaRG (AID 2283496)
Outline: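 Gene expression endpoint in human HepaRG liver cells treated for 48 h with test chemicals (up to 100 uM, 0.5% DMSO). Values come from bidirectional concentration-response fitting versus DMSO.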

Measured: outcome

Sequence of Cytochrome P450 3A7 (Homo sapiens) (P24462 whole entry, looked up): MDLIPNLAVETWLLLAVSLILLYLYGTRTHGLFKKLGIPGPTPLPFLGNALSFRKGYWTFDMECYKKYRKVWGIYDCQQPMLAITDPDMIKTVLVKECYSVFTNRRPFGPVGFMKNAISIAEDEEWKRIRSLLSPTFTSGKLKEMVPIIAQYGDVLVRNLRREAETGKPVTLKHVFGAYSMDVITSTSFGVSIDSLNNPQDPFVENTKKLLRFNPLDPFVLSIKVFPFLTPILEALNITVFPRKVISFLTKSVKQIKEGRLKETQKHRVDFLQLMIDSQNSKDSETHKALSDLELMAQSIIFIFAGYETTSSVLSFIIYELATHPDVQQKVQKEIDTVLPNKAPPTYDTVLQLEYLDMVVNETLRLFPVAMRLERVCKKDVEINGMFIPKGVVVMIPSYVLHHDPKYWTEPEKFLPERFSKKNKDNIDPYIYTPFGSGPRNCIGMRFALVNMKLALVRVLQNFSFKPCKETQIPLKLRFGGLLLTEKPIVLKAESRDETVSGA
Sequence of Cytochrome P450 3A4 (Homo sapiens) (P08684 whole entry, looked up): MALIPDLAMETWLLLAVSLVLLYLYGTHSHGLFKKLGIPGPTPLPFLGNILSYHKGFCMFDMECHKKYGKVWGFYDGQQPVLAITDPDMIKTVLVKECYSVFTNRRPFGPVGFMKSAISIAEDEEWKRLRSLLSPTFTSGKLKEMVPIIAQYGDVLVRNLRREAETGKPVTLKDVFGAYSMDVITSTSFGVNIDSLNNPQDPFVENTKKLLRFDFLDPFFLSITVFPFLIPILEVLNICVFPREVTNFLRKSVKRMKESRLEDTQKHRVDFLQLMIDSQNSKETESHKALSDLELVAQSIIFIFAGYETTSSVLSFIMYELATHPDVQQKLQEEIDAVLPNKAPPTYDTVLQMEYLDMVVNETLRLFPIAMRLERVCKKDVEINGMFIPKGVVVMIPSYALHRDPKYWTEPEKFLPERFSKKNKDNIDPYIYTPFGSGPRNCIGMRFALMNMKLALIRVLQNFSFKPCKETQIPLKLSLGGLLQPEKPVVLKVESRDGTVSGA
Sequence of Cytochrome P450 2C19 (Homo sapiens) (P33261 whole entry, looked up): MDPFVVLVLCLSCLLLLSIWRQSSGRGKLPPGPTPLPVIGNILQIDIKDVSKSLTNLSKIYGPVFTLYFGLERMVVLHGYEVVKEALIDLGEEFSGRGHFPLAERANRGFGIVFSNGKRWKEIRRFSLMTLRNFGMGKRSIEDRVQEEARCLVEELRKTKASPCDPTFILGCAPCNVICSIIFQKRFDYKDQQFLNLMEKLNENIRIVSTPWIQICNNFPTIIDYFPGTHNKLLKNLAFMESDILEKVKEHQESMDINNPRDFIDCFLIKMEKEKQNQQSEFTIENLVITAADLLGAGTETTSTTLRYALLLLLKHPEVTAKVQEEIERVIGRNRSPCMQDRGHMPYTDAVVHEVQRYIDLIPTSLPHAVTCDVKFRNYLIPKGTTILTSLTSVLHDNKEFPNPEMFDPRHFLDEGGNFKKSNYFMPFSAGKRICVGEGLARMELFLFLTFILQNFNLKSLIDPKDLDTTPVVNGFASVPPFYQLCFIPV

CCCCOC(=O)CCCCCCCCC(=O)OCCCC
inactive: all assays above

Cc1c(C(=O)O)c(O)cc2c1C(=O)c1c(O)c([C@@H]3O[C@H](CO)[C@@H](O)[C@H](O)[C@H]3O)c(O)c(O)c1C2=O
inactive: all assays above

CCCCc1ccc2c(n1)[C@@H](c1ccc(OC)cc1C[C@H](C)C(=O)O)[C@H](C(=O)O)[C@H]2c1ccc2c(c1)OCO2
inactive: all assays above
